Dicer processing: human Dicer pre-microRNA cleavage inhibition; Q9UPY3; cat-ELCCA pre-miR-21 Dicer processing, chemiluminescence; active compounds read high; z-score at 25 µM; hit rate 6% among 47,000; AID 1347074; in the data active = z-score above about 3, passing the limit was not always enough;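 note: higher signal means more uncleaved substrate so more Dicer inhibition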
Large screens that a line does not name were inactive. This excerpt belongs to a sample that is enriched for hits.

COc1cccc(C2CC(C(F)(F)F)n3ncc(C(=O)O)c3N2)c1 (configuration not stated)	none
COc1ccc(C2C3C(=O)N(Cc4ccccc4)C(=O)C3ON2c2ccccc2)cc1 (configuration not stated)	none
CS(=O)(=O)/C(C#N)=C/c1c(-c2ccccc2)nc2n1CCS2	none
O=C1C(=O)N(c2ccc(Cl)cc2)C(=S)/C1=C(/Nc1ccc(Cl)cc1)c1ccccc1	none
COC(=O)c1sccc1N/N=C(\C#N)S(=O)(=O)c1ccc(Cl)cc1	none
CCOC(=O)CNC(=O)c1cc(OC)c(OC)c(OC)c1	none
O=C(c1ccco1)c1cn(CCOc2ccccc2F)c2ccccc12	none
O=C1C(=O)N(Cc2ccc(Cc3ccc(CN4C(=O)C(=O)c5ccccc54)cc3)cc2)c2ccccc21	none
COC(=O)c1ccc(/C=N/Nc2ccc(C(F)(F)F)cc2)n1-c1ccc(F)cc1	none
COc1ccc(O)c(C2=NCCNC(C(F)(F)C(F)F)=C2)c1	none
COc1cc(-c2ccc(=O)[nH]n2)ccc1OC(F)F	none
O=C(N/N=C/c1cccc(C(F)(F)F)c1)c1cccn1-c1ccc(F)cc1	none
CN(C)/C=N/C(=S)Nc1cccc(C(F)(F)F)c1	Dicer processing 4.89
CN(C)S(=O)(=O)n1cc(/C=C/c2noc(-c3ccccc3O)n2)c2ccccc21	none
O=C(c1cnn2c1NC(c1ccccc1)CC2C(F)(F)F)N1CCCCC1 (configuration not stated)	none
CCOCCCNC(=O)CN1C(=O)c2ccccc2S1(=O)=O	none
CN1CCN(C(=O)c2cc3n(n2)C(C(F)(F)F)CC(c2ccccc2)N3)CC1 (configuration not stated)	Dicer processing 3.2
CNC(=S)NNS(=O)(=O)c1ccc(Cl)cc1	none
CC(C)C(=O)N(c1cc2sc(=O)oc2c2ccccc12)S(=O)(=O)c1cccs1	none
Cc1c(Br)c(C(F)(F)F)nn1CC(=O)N1CCc2ccccc2C1	none
O=C1OC(c2ccccc2)=N/C1=C/c1ccc(Cl)cc1	none
CC(=O)N/C(=C\c1cc(F)cc(F)c1)C(=O)O	none
Cc1nc(-c2ccc(S(=O)(=O)NCc3ccco3)s2)cs1	none
CCCCSC1=C(C#N)C(=O)NCS1	Dicer processing 5.65
CCOc1ccc(S(=O)(=O)N(C(=O)C(C)C)c2ccc3oc(=O)sc3c2)cc1	Dicer processing 3.14
CC(C)(C)c1ccc(OCCS(=O)(=O)c2nc3ccccc3[nH]2)cc1	none
Cc1onc(-c2c(Cl)cccc2Cl)c1C(=O)NC(C)(C)CC(C)(C)C	none
Cc1ccc(Cl)cc1N1C(=O)c2ccncc2C1=O	Dicer processing 3.42
Cc1cc(C)c(C(=O)CC2(O)C(=O)Nc3ccc(Cl)cc32)c(C)c1 (configuration not stated)	Dicer processing 4.6
O=C(c1ccncc1)N(c1cc2sc(=O)oc2c2ccccc12)S(=O)(=O)c1ccc(F)cc1	none
CCCS(=O)(=O)N1CCN(Cc2ccco2)CC1	none
Cc1cccc(Cl)c1S(=O)(=O)NNC(=O)Cn1nnc(-c2cccc(Cl)c2Cl)n1	none
O=C(Cc1cccc2ccccc12)Nc1ccc2nccnc2c1	none
O=C(c1cnn2c1NC(c1ccc(Br)cc1)CC2C(F)(F)F)N1CCOCC1 (configuration not stated)	Dicer processing 4.2
Nc1cc(Cl)ccc1Oc1ccccc1	none
CCC(Oc1ccccc1)C(=O)Nc1nc2c(s1)C(=O)CC(C)(C)C2 (configuration not stated)	none
Cc1ccnc(N=C2c3ccccc3CN2c2cc(C)ccn2)c1	none
CCOc1ccc(C2C3=C(CC(C)(C)CC3=O)Nc3nc(-c4ccc(OC)cc4)nn32)cc1 (configuration not stated)	none
COc1cc(N=Cc2cc(Cl)cc(Cl)c2OS(=O)(=O)c2ccc(C)cc2)c(OC)cc1Cl	none
COC(=O)C12CCC(=O)C(C(=O)OC)(CCC1=O)C2	none
CC(=O)Nc1ccc(S(=O)(=O)Oc2c(Cl)cc(C)cc2Cl)cc1	Dicer processing 4.5
Cn1c(=O)c2c(nc(SCC(=O)NC(C(=O)O)(c3ccccc3)c3ccccc3)n2C)n(C)c1=O	none
CCOC(=O)c1nc(N2CCCC2)c2ccccc2n1	none
Cc1c(Cl)c(=O)[nH]c2c(Cl)cccc12	none
Cn1c(=O)c2c3nc4cc(F)ccc4cc3c(=O)n(C)c2n(C)c1=O	none
CCOC(=O)c1ccc(-n2c(C)c3c(OC)cccc(=O)c3c2C)cc1	Dicer processing 3.79
O=C1OCc2cccc3cccc(c23)S(=O)c2cccc3cccc1c23 (configuration not stated)	none
O=C1CC(c2ccccc2Cl)Nc2ccc3ccccc3c21 (configuration not stated)	none
CCOC(=O)NC(=S)NC(=O)C(C)(C)C	none
CCCc1c(C)nc2scc(-c3ccccc3)n2c1=O	none
OC1(c2ccc(Cl)cc2)CCN(Cc2cn[nH]c2-c2ccccc2)CC1	none
CCN(CC)CC(=O)N1c2ccccc2Sc2ccccc21	none
N#Cc1c(SCc2ccc(Cl)cc2)nsc1Nc1ccc(Cl)cc1	Dicer processing 3.04
Cc1nc([N+](=O)[O-])cn1CC(=O)c1ccc(-c2ccccc2)cc1	none
O=c1oc2ccccc2n1Cc1ccccc1Cl	Dicer processing 4.9
O=C(NCCc1c[nH]c2ccccc12)c1cc2n(n1)C(C(F)(F)F)CC(c1ccco1)N2 (configuration not stated)	none
S=c1nc(CCCCc2nc(=S)[nH][nH]2)[nH][nH]1	none
O=C1c2cccnc2C(=O)N1c1ccc(F)cc1	none
CS/C(=N\S(=O)(=O)c1ccccc1)N1CCCC1	none
COC(=O)C1=C(C)NC2=C(C(=O)c3ccccc32)C1c1ccc(OCc2ccccc2F)c(OC)c1 (configuration not stated)	none
COc1ccc(C(=O)c2ccccc2)c(O)c1	none
